Drawing on PubChem BioAssay (Tox21), this text covers Potency for 40 compounds.

The structures appear in SMILES notation. Results filed as inconclusive are left out. Where a call stands in place of a potency, no number is given. Active and inactive are the calls of the source. Calls follow the shape of the dose curve; as a rule, active = well fitted cell-killing curve with a large enough effect in the repeat runs; inconclusive = weak or mixed curves; inactive = flat fitted curve, though single readings scatter.

The nature of this assay: qHTS assay to identify small molecule antagonists of the TGF-beta/Smad signaling pathway - cell viability counter screen (AID 1346824). Also: nearly all actives have a fitted effect of over 50% in size. As to conditions: SBE-bla HEK293T viability, CellTiter-Glo luminescence; series mostly up to 76.8 µM. The source says: U.S. Tox21 Program National Center for Advancing Translational Sciences [NCATS] NIH Chemical Genomics Center [NCGC] U.S. Environmental Protection Agency [EPA] National Institutes of Environmental Health Sciences [NIEHS] National Toxicology Program [NTP] U.S. Food and Drug Administration [FDA] Tox21 Assay Overview: Transforming growth factor beta (TGF-beta) superfamily consists of a large number of structurally related dimeric proteins that act as hormones or local mediators in regulating a wide range of biological functions. This superfamily includes TGF-betas themselves, the bone morphogenetic proteins (BMPs) and the activins. These ligands induce oligomerization of serine/threonine receptor kinases and phosphorylate the cytoplasmic signaling molecules of Smad protein family. CellSensor SBE-bla HEK 293T cell line (Life Technologies, Carlsbad, CA), responsive to TGF-beta was used to screen Tox21 10K compound library for identification of agonists/antagonists of the Smad signaling pathway. This cell line contains a beta-lactamase reporter gene under control of the Smad binding element (SBE) stably integrated into HEK 293T cells. Also cytotoxicity of the compounds was tested in parallel by measuring the cell viability using CellTiter-Glo assay system in the same wells.
Tox21 Assay Protocol Summary: SBE-bla HEK 293T cells were dispensed at 4,000/well in 5 uL of assay medium into black wall/clear-bottom 1536-well plates using a Multidrop Combi (ThermoFisher Scientific, Waltham, MA) dispenser. After the assay plates were incubated at 37 C and 5% CO2 for an overnight, 23 nL of compounds dissolved in DMSO, positive controls or DMSO only was transferred to the assay plate by a Pintool station (Kalypsys, San Diego, CA). Compound transfer was followed by the addition of 1 uL of 0.25 ng/mL TGF-beta1 or assay buffer using two separate tips of Flying Reagent Dispenser (FRD, Aurora Discovery, San Diego, CA). The assay plates were incubated at 37 C and 5% CO2 for 5 hr. One uL of LiveBLAzer B/G FRET substrate (Life Technologies) was added using a Flying Reagent Dispenser (FRD, Aurora Discovery, San Diego, CA) and the plates were incubated at room temperature for 2 hr. Fluorescence intensity (405 nm excitation, 460 nm and 530 nm emissions) was measured using an Envision plate reader (PerkinElmer, Shelton, CT). For cytotoxicity read, 4 uL of CellTiter-Glo reagent (Promega Corporation, Madison, WI) was added to each well of the assay plates using FRD. After 30 min incubation at room temperature, the luminescence intensity was measured using ViewLux plate reader (PerkinElmer).
Consider `C=C/C(C)=C/C/C=C(\C)CCC=C(C)C`, for which the Potency entry was “inactive”.

In the case of `Cc1cc(C)cc(N)c1`, the Potency result was “inactive”.

`O=C(O)c1ccc(OCCCOc2ccc(C(=O)O)cc2)cc1`: the Potency entry was “inactive”.

As to `CCC1CO1` (stereo not given), the Potency entry is “inactive”.

`Clc1ccc(Nc2nnc(Cc3ccncc3)c3ccccc23)cc1`: the Potency result was “inactive”.

Regarding `Oc1cc2c(cc1O)[C@H]1c3ccc(O)c(O)c3OC[C@@]1(O)C2`, the Potency entry was “inactive”.

`CCC(C)COC(C)=O` (stereo not given): the Potency result is “inactive”.

For the compound `O=c1[nH]ncc2ccccc12`, the Potency entry was “inactive”.

Regarding `N#CCCN(CCO)CCO`, the Potency entry was “inactive”.

As to `CC(=O)OCCN(CCOC(C)=O)c1ccc(N=Nc2ccc([N+](=O)[O-])cc2C#N)cc1`, the Potency entry is “inactive”.

On to `O=C=Nc1ccc(Cl)c(Cl)c1`, for which the Potency result is “inactive”.

Turning to `C1C[C@@H]2[C@H]3CC[C@H](C3)[C@@H]2C1`, the Potency entry is “inactive”.

Consider `C[C@H]1c2cccc(O)c2C(O)=C2C(=O)[C@]3(O)C(O)=C(C(N)=O)C(=O)[C@@H](N(C)C)[C@@H]3[C@@H](O)[C@@H]21`, for which the Potency result is “inactive”.

Consider `CCOC(=O)/C=C/C(=O)OCC`, for which the Potency result is “inactive”.

For `CC(C)(O)c1ccc(CNC(=O)c2cccnc2Oc2ccc3nonc3c2)cc1`, the Potency result was “inactive”.

`C[C@@H](CN(C)C)CN1c2ccccc2Sc2ccccc21`: the Potency entry is “inactive”.

`COc1cc(N)c(Cl)cc1C(=O)NC1CCN(CCCOc2ccc(F)cc2)CC1OC` (stereo not given): the Potency result is “inactive”.

For the compound `O=C(O)CCc1nc(-c2ccccc2)c(-c2ccccc2)o1`, the Potency entry was “inactive”.

On to `O=C1CCCCCCCCCCOCCCCO1`, for which the Potency result is “inactive”.

For the compound `c1ccc2c(c1)CCc1ccccc1N2`, the Potency result is “inactive”.

Regarding `CN1CC(=O)N2[C@H](c3ccc4c(c3)OCO4)c3[nH]c4ccccc4c3C[C@@H]2C1=O`, the Potency entry was “inactive”.

For `Cc1ccccc1S`, the Potency entry was “inactive”.

Consider `C=C(C)[C@@H]1CCC2=CCC[C@@H](C)[C@]2(C)C1`, for which the Potency entry was “inactive”.

On to `O=C(CCCN1CC=C(n2c(=O)[nH]c3ccccc32)CC1)c1ccc(F)cc1`, for which the Potency entry was “inactive”.

For the compound `C/C=C/C=C/C=O`, the Potency result is “inactive”.

For the compound `CC1(C)S[C@@H]2[C@H](NC(=O)C(c3ccccc3)S(=O)(=O)O)C(=O)N2[C@H]1C(=O)O` (stereo not given in full), the Potency entry was “inactive”.

For `CC(CN(C)C)C(C)(O)Cc1ccc(Cl)cc1` (stereo not given), the Potency entry was “inactive”.

For the compound `CCC(OCCCOC)OC(C)=O` (stereo not given), the Potency entry was “inactive”.

On to `O=[N+]([O-])c1ccc(O/N=C/c2cc(Br)c(O)c(Br)c2)c([N+](=O)[O-])c1`, for which the Potency entry was “inactive”.

With `CCOC(=O)c1ccccc1C(=C1C=C(Br)C(=O)C(Br)=C1)c1cc(Br)c(O)c(Br)c1`, the Potency result is “inactive”.

`CCOc1ccc(Cc2nccc3cc(OCC)c(OCC)cc23)cc1OCC`: the Potency result is “inactive”.

Turning to `CCOC(=O)OC(C)OC(=O)[C@@H]1N2C(=O)[C@@H](NC(=O)[C@H](N)c3ccccc3)[C@H]2SC1(C)C` (stereo not given in full), the Potency entry is “inactive”.

Consider `C=C1c2cccc(O)c2C(O)=C2C(=O)[C@]3(O)C(O)=C(C(N)=O)C(=O)[C@@H](N(C)C)[C@@H]3[C@@H](O)[C@H]12`, for which the Potency entry was “inactive”.

In the case of `O[C@@H]1CO[C@H]2[C@@H]1OC[C@@H]2O`, the Potency entry is “inactive”.

Turning to `OC1(c2ccccc2)CCNCC1`, the Potency result is “inactive”.

On to `N#[N+]c1ccc2c(S(=O)(=O)[O-])cccc2c1O`, for which the Potency entry is “inactive”.

In the case of `CCOC(=O)c1ccc(OCCN2C[C@H](O)[C@@H](O)[C@H](O)[C@H]2CO)cc1`, the Potency entry was “inactive”.

As for `CNC(=O)c1cnn(-c2nc(N)c3ncn([C@@H]4O[C@H](CO)[C@@H](O)[C@H]4O)c3n2)c1`, the Potency entry is “inactive”.

With `COC(=O)CS`, the Potency result was “inactive”.

For `CC1CC(OC(=O)C(O)c2ccccc2)CC(C)(C)N1C` (stereo not given), the Potency result was “inactive”.
